Results filed as inconclusive are left out. Active and inactive are the calls of the source. Rule for the calls, unless noted: active = hit-call score of the fitted dose curve at least 0.9, where 1 is the maximum; inactive = score below 0.9. Peptide text beside a SMILES is read from it.
Experiments:
[1] = ACEA_ER_80hr: ACEA Biosciences xCELLigence Real-Time Cell Analysis on Estrogen Receptor Agonism for Proliferation (AID 2282667; active = hit-call score of the fitted dose curve at least 0.9, where 1 is the maximum); conditions: T47D proliferation, impedance (xCELLigence), 80 h
Summary of the method: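 Real-time impedance growth kinetics of human T-47D breast cells read 80 h after dosing, gain-of-signal fitted relative to DMSO. Compounds: 1:4 serial series, top final concentration 100 uM, n = 2.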

[2] = ATG_CRE_CIS: Attagene CIS-FACTORIAL HepG2 Assay for human cAMP Responsive Element (CRE) binding protein 3 (AID 2282926); conditions: HepG2 CRE cis-reporter, Attagene multiplexed mRNA; actives raise or lower the signal
Summary of the method: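 Endogenous transcription factor activity read via CRE-regulated reporter transcripts in transfected HepG2 cells. After 24 h exposure, RNA was reverse-transcribed, amplified, fluorescently labelled and sized by capillary electrophoresis; gain or loss fitted against DMSO.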

[3] = biological target: CCAAT/enhancer-binding protein beta (Homo sapiens) (UniProt P17676); assay: ATG_C_EBP_CIS: Attagene CIS-FACTORIAL HepG2 Assay for human CCAAT/Enhancer Binding Protein (C/EBP) beta (AID 2282927); conditions: HepG2 Attagene cis-factorial transcription factor reporter; actives raise or lower the signal
Summary of the method: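 Transiently transfected HepG2 (MRTU library, endogenous TF-driven promoters); 24 h dosing; total RNA → oligo(dT) RT → PCR → 6-FAM primer extension → HpaI digest → CE; fit bidirectionally vs DMSO.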

[4] = ATG_CMV_CIS: Attagene CIS-FACTORIAL HepG2 Assay for human CMV (Internal Marker) (AID 2282928); conditions: HepG2 CMV promoter reporter, transcription factor profiling; actives raise or lower the signal;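 note: endpoint acts as a background internal control marker rather than a target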
Summary of the method: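 24 h chemical treatment, HepG2 with transient multi-reporter transfection; RNA → oligo(dT) RT → PCR → 6-FAM extension → HpaI digest → CE fluorescence. Bidirectional fit, DMSO negative control.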

[5] = ATG_DR4_LXR_CIS: Attagene CIS-FACTORIAL HepG2 Assay for human Liver X Receptor (LXR), DR4 submotif (AID 2282929); conditions: HepG2 Attagene DR4 cis-reporter, mRNA transcription; actives raise or lower the signal
Summary of the method: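 Measures endogenous transcription factor activity via a DR4-driven reporter transcript in human HepG2 cells. Compounds incubated 24 h; mRNA quantified by RT-PCR and capillary electrophoresis, analysed as gain or loss of signal versus DMSO.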

[6] = biological target: Aryl hydrocarbon receptor (Homo sapiens) (UniProt P35869); assay: ATG_Ahr_CIS: Attagene CIS-FACTORIAL HepG2 Assay for human Aryl Hydrocarbon Receptor (Ahr) (AID 2282930); conditions: HepG2 AhR cis-factorial reporter transcription; actives raise or lower the signal
Summary of the method: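 Read-out: reporter mRNA quantified by RT-PCR with fluorescent primer extension and capillary electrophoresis. Human HepG2 liver cells carried transfected cis-promoter reporter units and were exposed to chemical for 24 h; gain or loss fitted relative to DMSO.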

[7] = ATG_AP_1_CIS: Attagene CIS-FACTORIAL HepG2 Assay for human Activator Protein 1 (AP-1) (AID 2282931); conditions: HepG2 Attagene cis-factorial AP-1 reporter mRNA; actives raise or lower the signal
Summary of the method: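 Bidirectional concentration-response fitting against DMSO controls. Underlying signal: reporter mRNA from cis-promoter constructs in transiently transfected HepG2, measured after 24 h by RT-PCR and capillary electrophoresis.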

[8] = ATG_AP_2_CIS: Attagene CIS-FACTORIAL HepG2 Assay for human Activator Protein 2 (AP-2) (AID 2282932); conditions: HepG2 AP-2 cis-reporter, Attagene transcription factor profiling; actives raise or lower the signal
Summary of the method: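 Read-out: fluorescent reporter mRNA via RT-PCR and capillary electrophoresis, 24 h post-dose in transiently transfected HepG2. Endogenous factors drive cis-promoter reporters; gain or loss of signal fitted bidirectionally against DMSO.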

[9] = ATG_BRE_CIS: Attagene CIS-FACTORIAL HepG2 Assay for human Bone Morphogenetic Protein (BMP) Response Element (BRE) (AID 2282933); conditions: HepG2 BMP response element reporter, Attagene transcription factor profiling; actives raise or lower the signal
Summary of the method: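 HepG2 cells transiently transfected with CIS reporter units (endogenous TF activity, BMP response element), dosed 24 h. Reporter mRNA quantified by RT-PCR, fluorescent labelling and capillary electrophoresis; bidirectional fit vs DMSO baseline.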

[10] = biological target: Retinoic acid receptor alpha (Homo sapiens) (UniProt P10276); assay: ATG_DR5_RAR_CIS: Attagene CIS-FACTORIAL HepG2 Assay for human Retinoic Acid Receptor Alpha (RARE), DR5 submotif (AID 2282934); conditions: HepG2 Attagene cis-factorial RARE DR5 reporter, mRNA; actives raise or lower the signal;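 for AC50: reporter responds to endogenous RAR alpha beta and gamma in HepG2 not RARA alone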
Summary of the method: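 Read-out: DR5-driven reporter transcript measured by RT-PCR, 6-FAM primer extension, HpaI digest and capillary electrophoresis. Human HepG2 liver cells carry transiently transfected cis-element reporter constructs; dosing lasts 24 h. Gain or loss of signal fitted against DMSO baseline.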

[11] = biological target: Transcription factor E2F1 (Homo sapiens) (UniProt Q01094); assay: ATG_E2F_CIS: Attagene CIS-FACTORIAL HepG2 Assay for human E2F Transcription Factor 1 (AID 2282935); conditions: HepG2 Attagene cis-reporter, E2F reporter RNA transcripts; actives raise or lower the signal
Summary of the method: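 Transient MRTU transfection of HepG2; 24 h compound exposure; RNA → oligo(dT) RT → PCR → FAM label → HpaI cut → CE fluorescence. Gain/loss of signal fit against DMSO.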

[12] = ATG_E_Box_CIS: Attagene CIS-FACTORIAL HepG2 Assay for human Enhancer Box (E-box) (AID 2282936); conditions: HepG2 E-box cis-reporter transcription, actives raise or lower the signal
Summary of the method: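 Transiently transfected HepG2, endogenous TF-driven reporters, 24 h dosing. Readout: RT-PCR plus capillary electrophoresis of fluorescent reporter fragments. Gain or loss of signal fitted bidirectionally against DMSO baseline.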

[13] = ATG_M_61_CIS: Attagene CIS-FACTORIAL HepG2 Assay for M61 Transcription Factor (Internal Marker) (AID 2282937); conditions: HepG2 Attagene CIS-FACTORIAL M61 internal marker reporter; actives raise or lower the signal
Summary of the method: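 Fluorescence from labelled cDNA fragments, separated by capillary electrophoresis, quantifies reporter induction. HepG2 cells bearing transiently transfected cis-promoter MRTUs were incubated with test chemical for 24 h; DMSO defined baseline for gain/loss fitting.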

[14] = ATG_EGR_CIS: Attagene CIS-FACTORIAL HepG2 Assay for human Early Growth Response 1 (EGR1) (AID 2282938); conditions: HepG2 Attagene CIS-FACTORIAL EGR reporter mRNA; actives raise or lower the signal
Summary of the method: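 Cell-based multiplex transcription assay: HepG2 carrying transfected cis-element reporter units, 24 h chemical treatment. Fluorescence from capillary electrophoresis of RT-PCR products gives mRNA levels; fitting is bidirectional relative to DMSO.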

[15] = ATG_M_19_CIS: Attagene CIS-FACTORIAL HepG2 Assay for M19 Transcription Factor (Internal Marker) (AID 2282939); conditions: HepG2 Attagene CIS-FACTORIAL M19 internal marker reporter; actives raise or lower the signal
Summary of the method: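 HepG2 cells transiently transfected with cis-regulated multiplexed reporter units, dosed 24 h. Reporter mRNA quantified by RT-PCR and capillary electrophoresis; internal background marker fitted bidirectionally versus DMSO.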

[16] = ATG_ERE_CIS: Attagene CIS-FACTORIAL HepG2 Assay for Estrogen Response Element (ERE) (AID 2282940); conditions: HepG2 ERE cis-reporter, Attagene RNA transcript; actives raise or lower the signal
Summary of the method: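 HepG2 cells transiently transfected with multiplexed cis-element reporter units, measuring endogenous transcription factor activity; ERE reporter mRNA quantified after 24 h exposure by RT-PCR, fluorescent labelling, HpaI digestion and capillary electrophoresis. Bidirectional change versus DMSO.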

[17] = ATG_Ets_CIS: Attagene CIS-FACTORIAL HepG2 Assay for human Erythroblast Transformation Specific (ETS) (AID 2282941); conditions: HepG2 ETS cis-reporter transcription, actives raise or lower the signal
Summary of the method: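 Cis-regulated reporter mRNA induction in HepG2 (transient transfection), 24 h exposure, RT-PCR plus capillary electrophoresis detection; DMSO serves as negative control and baseline.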

[18] = biological target: Hepatocyte nuclear factor 3-beta (Homo sapiens) (UniProt Q9Y261); assay: ATG_FoxA2_CIS: Attagene CIS-FACTORIAL HepG2 Assay for human Forkhead box A2 (FOXA2) (AID 2282942); conditions: HepG2 cis-reporter transcription factor activity, 24 h; actives raise or lower the signal
Summary of the method: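 In transiently transfected human HepG2 cells, promoter-driven reporter mRNA levels after 24 h chemical exposure are determined via RT-PCR with capillary electrophoresis. DMSO serves as baseline for bidirectional fitting.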

[19] = ATG_FoxO_CIS: Attagene CIS-FACTORIAL HepG2 Assay for human Forkhead box O (FoxO) (AID 2282943); conditions: HepG2 Attagene cis-reporter, FoxO element, mRNA; actives raise or lower the signal
Summary of the method: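 Read-out: fluorescence of 6-FAM-labelled reporter cDNA fragments resolved by capillary electrophoresis. Transiently transfected HepG2 cells were dosed for 24 h; activity fitted in both directions relative to DMSO controls.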

[20] = ATG_GATA_CIS: Attagene CIS-FACTORIAL HepG2 Assay for human GATA Binding Protein (AID 2282944); conditions: HepG2 GATA cis-element reporter, Attagene multiplex mRNA; actives raise or lower the signal
Summary of the method: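 HepG2 cells transiently transfected with multiplexed cis-element reporter units measure endogenous GATA activity; after 24 h compound exposure, reporter mRNA quantified by RT-PCR and capillary electrophoresis. Changes fitted in both directions vs DMSO.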

Measured: AC50

Sequence of Retinoic acid receptor alpha (Homo sapiens) (P10276 whole entry, looked up): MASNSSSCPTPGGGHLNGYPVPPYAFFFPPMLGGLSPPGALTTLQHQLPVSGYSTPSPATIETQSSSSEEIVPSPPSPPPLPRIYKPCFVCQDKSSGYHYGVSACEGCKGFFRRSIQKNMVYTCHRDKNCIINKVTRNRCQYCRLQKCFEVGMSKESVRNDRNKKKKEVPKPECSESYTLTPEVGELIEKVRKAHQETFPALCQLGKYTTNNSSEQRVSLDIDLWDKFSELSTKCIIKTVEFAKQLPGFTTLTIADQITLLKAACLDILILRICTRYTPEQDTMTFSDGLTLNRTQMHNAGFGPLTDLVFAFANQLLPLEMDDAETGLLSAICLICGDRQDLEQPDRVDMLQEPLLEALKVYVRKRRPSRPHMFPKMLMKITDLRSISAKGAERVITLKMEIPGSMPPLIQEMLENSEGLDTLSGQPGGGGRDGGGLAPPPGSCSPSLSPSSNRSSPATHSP
Sequence of Transcription factor E2F1 (Homo sapiens) (Q01094 whole entry, looked up): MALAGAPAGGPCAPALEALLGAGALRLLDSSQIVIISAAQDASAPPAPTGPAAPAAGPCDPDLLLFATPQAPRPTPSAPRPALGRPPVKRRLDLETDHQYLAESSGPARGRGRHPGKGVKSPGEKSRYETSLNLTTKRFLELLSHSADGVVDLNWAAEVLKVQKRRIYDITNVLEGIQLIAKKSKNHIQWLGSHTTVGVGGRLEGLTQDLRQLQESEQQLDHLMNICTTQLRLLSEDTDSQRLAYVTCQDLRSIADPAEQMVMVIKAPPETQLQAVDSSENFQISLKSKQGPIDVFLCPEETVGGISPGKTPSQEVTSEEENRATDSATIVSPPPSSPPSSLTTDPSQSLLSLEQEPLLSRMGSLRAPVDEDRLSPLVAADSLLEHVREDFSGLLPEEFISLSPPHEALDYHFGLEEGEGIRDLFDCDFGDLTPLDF
Sequence of CCAAT/enhancer-binding protein beta (Homo sapiens) (P17676 whole entry, looked up): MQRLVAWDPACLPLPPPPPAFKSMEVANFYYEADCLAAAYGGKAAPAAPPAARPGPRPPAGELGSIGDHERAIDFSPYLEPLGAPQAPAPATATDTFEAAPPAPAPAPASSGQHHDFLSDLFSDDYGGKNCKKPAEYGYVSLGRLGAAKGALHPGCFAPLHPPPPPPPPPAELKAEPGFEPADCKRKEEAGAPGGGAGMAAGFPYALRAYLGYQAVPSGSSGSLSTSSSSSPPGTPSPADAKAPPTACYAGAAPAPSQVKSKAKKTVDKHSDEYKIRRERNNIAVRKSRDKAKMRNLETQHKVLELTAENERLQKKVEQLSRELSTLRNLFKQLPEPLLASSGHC
Sequence of Hepatocyte nuclear factor 3-beta (Homo sapiens) (Q9Y261 whole entry, looked up): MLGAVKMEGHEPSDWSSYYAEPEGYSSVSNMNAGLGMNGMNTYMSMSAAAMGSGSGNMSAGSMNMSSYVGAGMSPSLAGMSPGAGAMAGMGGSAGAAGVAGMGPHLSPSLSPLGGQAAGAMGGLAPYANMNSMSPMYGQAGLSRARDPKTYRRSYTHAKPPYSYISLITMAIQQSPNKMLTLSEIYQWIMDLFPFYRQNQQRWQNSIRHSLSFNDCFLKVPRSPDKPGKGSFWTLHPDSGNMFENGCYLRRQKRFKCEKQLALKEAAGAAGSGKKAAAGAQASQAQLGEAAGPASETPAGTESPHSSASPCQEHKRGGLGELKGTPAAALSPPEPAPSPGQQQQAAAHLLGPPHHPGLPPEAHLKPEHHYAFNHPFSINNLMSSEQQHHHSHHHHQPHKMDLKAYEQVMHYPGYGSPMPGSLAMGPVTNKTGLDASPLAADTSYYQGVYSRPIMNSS
Sequence of Aryl hydrocarbon receptor (Homo sapiens) (P35869 whole entry, looked up): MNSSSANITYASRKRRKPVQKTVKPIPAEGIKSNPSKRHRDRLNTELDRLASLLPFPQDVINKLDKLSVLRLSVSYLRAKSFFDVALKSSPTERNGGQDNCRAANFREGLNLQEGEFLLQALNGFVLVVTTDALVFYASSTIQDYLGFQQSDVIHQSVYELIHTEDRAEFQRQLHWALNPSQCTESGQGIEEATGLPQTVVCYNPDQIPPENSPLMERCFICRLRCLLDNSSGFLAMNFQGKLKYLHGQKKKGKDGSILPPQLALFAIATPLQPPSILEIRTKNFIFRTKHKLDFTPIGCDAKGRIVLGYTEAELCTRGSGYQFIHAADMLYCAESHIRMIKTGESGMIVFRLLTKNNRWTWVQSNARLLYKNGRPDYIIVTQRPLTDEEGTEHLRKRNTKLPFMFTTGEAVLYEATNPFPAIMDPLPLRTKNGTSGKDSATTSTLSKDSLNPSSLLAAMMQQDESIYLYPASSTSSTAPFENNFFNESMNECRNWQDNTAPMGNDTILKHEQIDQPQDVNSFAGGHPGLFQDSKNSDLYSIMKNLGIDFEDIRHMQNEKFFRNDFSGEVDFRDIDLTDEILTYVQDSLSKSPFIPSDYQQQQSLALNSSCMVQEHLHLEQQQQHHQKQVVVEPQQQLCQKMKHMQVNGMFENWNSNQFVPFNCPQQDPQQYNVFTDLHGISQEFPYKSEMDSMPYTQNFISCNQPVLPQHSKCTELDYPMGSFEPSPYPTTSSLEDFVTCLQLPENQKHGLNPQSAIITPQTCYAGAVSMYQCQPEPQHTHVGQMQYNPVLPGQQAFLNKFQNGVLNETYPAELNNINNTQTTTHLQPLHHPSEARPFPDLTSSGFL

Cc1ccccc1CCO
not listed: [20]
inactive: all other assays above

CCCCCCCCCCCCCC(=O)OC(C)C
inactive: all assays above

Nc1ccnc(=O)[nH]1
inactive: all assays above

O=C(O)c1ccc2c(c1)C(=O)OC2=O
inactive: all assays above

Cn1cccc1
active: [7] 26.4 µM
inactive: all other assays above

CCCCCCCCCC[N+](C)(CCCCCCCCCC)CCC[Si](OC)(OC)OC
active: [2] 17.5 µM | [3] 18.2 µM | [8] 15.3 µM | [10] 16.9 µM | [12] 17.8 µM | [14] 7.33 µM | [15] 17.8 µM | [18] 17.7 µM
not listed: [20]
inactive: all other assays above

CCC(C)c1ccccc1 (stereo unspecified)
inactive: all assays above

C=CCNCC=C
not listed: [20]
inactive: all other assays above

CCCCOC(=O)C(C)CC (stereo unspecified)
not listed: [20]
inactive: all other assays above

O=C1c2ccccc2C(=O)c2cc(S(=O)(=O)O)ccc21
not listed: [20]
inactive: all other assays above

CC(=O)c1ccccc1O
inactive: all assays above

CC(C)(C)NC(=O)[C@H]1CC[C@H]2[C@@H]3CC[C@H]4NC(=O)C=C[C@]4(C)[C@H]3CC[C@]12C
inactive: all assays above

COC(C=C(C)CCC=C(C)C)OC
active: [7] 146 µM
not listed: [20]
inactive: all other assays above

COC(=O)[C@H](Cc1ccccc1)NC(=O)[C@@H](N)CC(=O)O (H-Asp-Phe-OMe)
active: [16] 42.1 µM
inactive: all other assays above

CC(C)(O)Cc1ccccc1
not listed: [20]
inactive: all other assays above

O=C1CCCCCCCCCCCN1
active: [1] 53.3 µM
inactive: all other assays above

CCNc1nc(NC(C)(C)C)nc(OC)n1
not listed: [20]
inactive: all other assays above

CCCSSCCC
inactive: all assays above

Cc1c[nH]c(=O)[nH]c1=O
not listed: [20]
inactive: all other assays above

C=C1C[C@H]2[C@@H]3C=C(C)C4=CC(=O)CC[C@]4(C)[C@H]3CC[C@]2(C)[C@@]1(OC(C)=O)C(C)=O
active: [1] 0.00363 µM | [5] 99.7 µM | [7] 63 µM | [12] 97.6 µM | [14] 52.3 µM | [19] 93.7 µM | [20] 93.6 µM
inactive: all other assays above

CC(=O)OC1CCCCC1C(C)(C)C (stereo unspecified)
inactive: all assays above

CCc1cccc(C)c1N(C(=O)CS(=O)(=O)O)C(C)COC (stereo unspecified)
active: [16] 27.5 µM
inactive: all other assays above

CCCCCCC=O
active: [1] 10.9 µM | [16] 26.7 µM
inactive: all other assays above

CC(=O)OC1CCCCC1
inactive: all assays above

CCCC1CCCC(=O)O1 (stereo unspecified)
active: [16] 21.3 µM
inactive: all other assays above

CC(=O)CCC1=C(C)CCCC1(C)C
active: [16] 29.8 µM
inactive: all other assays above

CCCCCC[C@@H](O)C/C=C\CCCCCCCC(=O)OCC(O)CO (stereo partly specified)
active: [4] 131 µM | [5] 163 µM | [7] 75.7 µM | [8] 158 µM | [11] 133 µM | [14] 151 µM | [17] 178 µM | [19] 178 µM | [20] 128 µM
inactive: all other assays above
